# Luc counter: counter-screen: inhibitors of Kinase-Glo firefly luciferase | Q27757 | Kinase-Glo luciferase, ATP luminescence, 8 min | Potency, µM (doses to about 38.3 µM), for the others: at the top dose activity change, negative = inhibition, usual class: inhibitors | 0.28% of 200,000 active | AID 1379; note: % is set by controls: 0 for no effect and ±100 for the full control effect; nearly all actives have a fitted effect of over 60% in size
#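 Substrate mix (final 50 mM imidazole pH 7.2, 50 mM KCl, 7 mM MgCl2, 10 uM ATP, 0.01% Tween 20, 0.05% BSA) plus pin-tool compound, then Kinase-Glo detection mix; 8 min ambient, luminescence read.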
# SMN2 splice up: increases expression of the SMN2 splice variant. HEK293 SMN2-luciferase splicing reporter, luminescence, 30-36 h. Potency, µM (titrated, usually from 46.1 µM), without a hit: top-dose activity change, positive = activation, actives largely listed as activators. 2.8% of 210,000 active; note: % of control where 0% means no effect; nearly all actives have a fitted effect of over 55% in size
#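 HEK293 cells carry an SMN2 […]–luciferase reporter in which exon 7 inclusion puts luciferase in frame. Cells were plated 10-12 h before compound addition, then incubated 30-36 h at 37C. ONE-Glo luminescence was read; sodium butyrate at 4.5 mM final served as control.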
# FLuc counter: inhibits or activates purified firefly luciferase, miR-21 counter-screen | purified FLuc, Km substrates, luminescence inhibition | Potency, µM (doses to about 57.5 µM), without a hit: top-dose activity change, negative = inhibition, actives largely listed as inhibitors | 6.9% of 360,000 active | AID 588342;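 note: plate controls were vehicle for no effect and reference inhibitor for full effect; nearly all actives have a fitted effect of over 55% in size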
# Target sequence (P08659 whole entry, looked up): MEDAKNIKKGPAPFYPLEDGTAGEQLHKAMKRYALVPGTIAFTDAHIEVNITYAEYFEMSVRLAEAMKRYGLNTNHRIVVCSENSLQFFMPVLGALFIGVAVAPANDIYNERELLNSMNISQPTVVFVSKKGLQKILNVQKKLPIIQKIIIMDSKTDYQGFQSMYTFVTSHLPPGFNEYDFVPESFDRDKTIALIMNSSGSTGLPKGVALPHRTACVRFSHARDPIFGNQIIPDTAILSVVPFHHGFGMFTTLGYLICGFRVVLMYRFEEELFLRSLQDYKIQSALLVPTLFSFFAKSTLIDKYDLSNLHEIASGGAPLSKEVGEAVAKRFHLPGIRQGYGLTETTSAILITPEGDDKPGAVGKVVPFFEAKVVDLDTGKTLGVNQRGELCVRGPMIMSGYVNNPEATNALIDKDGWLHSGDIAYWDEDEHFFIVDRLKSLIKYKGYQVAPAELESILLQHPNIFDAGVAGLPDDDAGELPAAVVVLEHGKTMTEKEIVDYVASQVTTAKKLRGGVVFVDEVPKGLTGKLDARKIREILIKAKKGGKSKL
#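 Biochemical qHTS of compounds, final roughly 60 µM downward over six points, against 10 nM purified firefly luciferase using Km concentrations of substrates (10 uM D-luciferin, 10 uM ATP) in Tris acetate pH 7.5 buffer; luminescence output.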
# Rab9 prom act: activates the Rab9 promoter; AID 485297; 2.8% of 320,000 active; Potency, µM (doses to about 9.22 µM), for inactives: at the highest dose activation, negative = inhibition, actives largely listed as activators; Huh7 Rab9 promoter-luciferase reporter, luminescence, 24 h; note: % of control where 0% means no effect; nearly all actives have a fitted effect of over 60% in size
#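 Using Huh7 cells stably transfected with Rab9 promoter–luciferase, compounds were incubated 24 h at 37 °C, 5% CO2; luciferase luminescence was read 10 min after reagent addition.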
# ELG1 genotox: induces genotoxicity in HEK293T cells with luciferase-tagged ELG1; HEK293T ELG1-luciferase reporter, luminescence, 16 h; Potency, µM (titrated, usually from 46 µM), for the others: top-dose activity change, positive = activation, hits mostly activators; 1.3% of 330,000 active; note: % of control where 0% means no effect; nearly all actives have a fitted effect of over 60% in size
#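 HEK293T cells expressing luciferase-tagged ELG1 were exposed to compound or DMSO vehicle for 16 hr at 37 °C and 5% CO2. Luciferase activity was then measured with ONE-Glo after 30 min at room temperature.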
# NPC1 promoter act: activates the NPC1 promoter; 2.4% of 320,000 active; Potency, µM (titrated, usually from 9.22 µM), for inactives: at the top dose activation, most hits filed as activators; Huh7 NPC1 promoter luciferase reporter, 24 h; note: % of control where 0% means no effect; nearly all actives have a fitted effect of over 60% in size
#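 Luminescence read-out of NPC1 promoter-driven luciferase in stably transfected Huh7 cells; compounds delivered in DMSO and left 24 h at 37C, 5% CO2, qHTS titration format.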
# * = called active by the depositor; ? = inconclusive; / = no result shown; [ ] = remark or other dose. A selection: hits, their analogues and other compounds. The true share with any hit is near 7.5%. Calls come from the whole dose curve; as a rule, active = well fitted curve in the direction sought with a large enough effect; inconclusive = small, poorly fitted or top-dose-only effect, or another doubt; inactive = no such curve, though single readings can be large; an effect the other way counts as inactive or inconclusive. Potency is the fitted concentration of half-maximal effect.
SMILES,Luc counter,SMN2 splice up,FLuc counter,Rab9 prom act,ELG1 genotox,NPC1 promoter act
O=C(Nc1ccc(Cc2ccncc2)cc1)c1ccco1,-2.5%,19.5%,19µM*,?,16.5%,?
Cc1cc(/C=C2/C(=O)NN(c3ccccc3)C2=O)c(C)n1-c1cccc(O)c1,-20.7%,-25.4%,0.135µM*,3.55µM*,?,1.58µM*
COC(=O)C1=C(C(=O)OC)[C@@H]2N(Cc3ccccc3)c3ccccc3[C@@]23C[C@@H](C(=O)OC)N(S(=O)(=O)c2ccc(OC)cc2)C3=N1,-5.5%[7.66 µM],-3.2%[9.22 µM],/,/,/,/
CCOC(=O)c1c(C)[nH]c(C(=O)COC(=O)CNC(=O)c2ccccc2Cl)c1C,2.3%,/,10.7µM*,?,?,25.2%
CCCCOc1ccc(CSc2nncn2N)cc1,-4.7%,26.5%,?,?,?,?
CC(C)Cc1ccc(C(=O)NCCOc2ccccc2)o1,/,/,0.953µM*,0.794µM*,3.26µM*,0.316µM*
CN(c1cccc(NC(=O)COc2ccc(Cl)cc2Cl)c1)S(C)(=O)=O,0.5%,29.9%,1.2µM*,?,8.0%,29.4%
CCOc1ccc(-c2c(C)nn3c(C)c(C(=O)NCCc4ccccc4)cnc23)cc1OCC,/,/,0.0%,/,/,/
CCN(CC)CCOC(=O)c1ccc(Nc2c3c(nc4ccccc24)CCC3)cc1,/,-26.4%,-1.2%,/,/,/
O=C(Nc1cccc(NC(=O)c2c(F)cccc2F)n1)c1c(F)cccc1F,/,/,-13.3%,-4.2%,-0.5%,-1.8%
CC(C)(C)c1ccc(OCCC(=O)OCC(=O)NC2CCCCC2)cc1,/,/,16.9µM*,1.9%,1.8%,0.8%
Cc1cccc(/C(N)=N/OC(=O)c2ccc(Cl)cc2Cl)c1,?,5.01µM*,0.477µM*,0.316µM*,?,0.126µM*
O=C(Oc1cccc(/C=N/Nc2nc(Nc3ccccc3)nc(N3CCOCC3)n2)c1)c1ccco1,-1.0%,19.3%,7.57µM*,0.0%,-0.3%,6.6%
Cc1ccc(NC(=O)c2c(NC(=O)c3ccccc3Cl)sc3c2CCC3)cc1,/,-4.1%,-17.7%,/,/,/
CC(N)(C(=O)O)c1ccc(P(=O)(O)O)cc1 (configuration not stated),/,-8.6%,/,/,/,/
COc1ccc(OCC(=O)Nc2ccc3c(c2)OCO3)cc1,/,/,?,14.4%,21.9%,10.5%
Cc1ccc(NC(=O)/C(C#N)=C/c2ccc(-c3ccc(Cl)c(C(=O)O)c3)o2)cc1C,/,-5.9%,3.79µM*,/,/,/
Cc1nnc(SCc2ccc(C(=O)O)cc2)s1,-1.3%,-7.7%,1.7%,18.1%,-0.9%,-1.2%
Cc1ccccc1C(=O)O/N=C(\N)c1cccc([N+](=O)[O-])c1,?,?,0.601µM*,4.47µM*,?,?
O=C(Nc1ccc(NC(=O)c2sc3ccccc3c2Cl)cc1)c1ccco1,1.7%,-6.9%,0.0%,-5.2%,23.1µM*,-3.3%
CCOC(=O)c1c(C)[nH]c(C)c1C(=O)CSc1nnc(-c2ccncc2)n1Cc1ccccc1,-0.6%,-8.1%,0.0%,23.0%,-8.8%,5.3%
CCOC(=O)c1ccccc1NC(=O)CSc1ccc(-c2sc(C)nc2C)nn1,/,/,-12.6%,/,/,/
COc1ccc(CCNC(=O)C(=O)NCC(c2cccs2)S(=O)(=O)c2ccc(C)cc2)cc1 (configuration not stated),/,/,2.2%,/,/,/
C=C(C)CNC(=S)Nc1cccc(S(=O)(=O)NC2=NCCC2)c1,4.0%,-8.7%,-0.5%,1.3%,1.8%,0.1%
COc1ccc(/C=C/C(=O)NC(=S)Nc2ccccc2)cc1OC,/,/,-8.3%,-3.9%,?,-2.4%
Cc1c(/C(O)=C2/C(=O)C(=O)N(CCN3CCOCC3)C2c2ccccn2)cnn1-c1ccccc1 (configuration not stated),-1.1%,-27.0%,16.9µM*,-16.9%,?,-10.3%
c1cc2c(cc1C1=NNC(=NC3CC3)SC1)OCCO2,2.24µM*,-80.0%,0.239µM*,0.0013µM*,?,0.0003µM*
Cc1ccc(OCC(=O)Nc2ccc3nc(SCCOc4ccccc4)sc3c2)cc1,/,/,-6.0%,/,/,/
C#CCn1cc(/C=N/NC(=O)c2cc3ccccc3o2)c2ccccc21,2.1%,6.6%,12µM*,-2.0%,-0.5%,9.1%

# Source: PubChem
